TrxR1 substrate: is turned over as a substrate by rat TrxR1; O89049; purified TrxR1 substrate turnover, NADPH consumption readout; Potency, µM (titrated, usually from 114 µM), inactives show at the top dose activity change, negative = substrate turnover; 0.01% of 390,000 active; AID 588456; also: potency is read from the fitted curve at half-maximal effect; % is scaled to controls: 0 for no effect and ±100 for the full control effect; nearly all actives have a fitted effect of over 50% in size
Target sequence (O89049 whole entry, looked up): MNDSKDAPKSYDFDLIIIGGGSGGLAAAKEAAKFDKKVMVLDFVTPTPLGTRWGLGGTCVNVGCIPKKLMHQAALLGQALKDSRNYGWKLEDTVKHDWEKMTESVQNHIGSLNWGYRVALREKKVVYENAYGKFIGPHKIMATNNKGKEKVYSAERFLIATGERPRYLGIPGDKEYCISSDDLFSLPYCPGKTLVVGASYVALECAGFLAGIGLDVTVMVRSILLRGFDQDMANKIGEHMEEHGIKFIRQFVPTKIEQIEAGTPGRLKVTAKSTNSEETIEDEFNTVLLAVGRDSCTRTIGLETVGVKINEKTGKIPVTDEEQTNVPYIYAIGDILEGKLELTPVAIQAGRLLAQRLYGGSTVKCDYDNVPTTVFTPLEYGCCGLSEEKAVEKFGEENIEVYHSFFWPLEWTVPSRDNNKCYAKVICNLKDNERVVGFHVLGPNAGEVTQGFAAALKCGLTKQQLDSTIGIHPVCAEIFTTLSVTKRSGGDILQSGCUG
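Rat TrxR1, dispensed at 90 nM, was prereduced with 400 uM NADPH (final) for 5 min at ~22 deg C, then incubated with compound 15 min before 400 uM selenite. A first-read NADPH fluorescence drop versus no-compound background flagged substrates.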
IL-2 act: activates IL-2 in a cell-based reporter assay | IL-2 activation reporter assay, cell-based qHTS; stimulated with anti-CD3/CD4/CD28 beads; in transgenic mouse T cells | activation, % (series mostly up to about 46 µM) | 0.065% of 360,000 active | AID 652025; in the data active = activation above about 50%; inconclusive = mostly about 30% to 49%; also: 0% is about no effect
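Readout is EGFP and DsRed signal by fluorescent plate cytometry after 18 h at 37 degrees C. Transgenic mouse T cells (750/well) received compound for 60 min before bead stimulation (anti-CD3, anti-CD4, anti-CD28); memory T cells served as non-tolerant control.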
Giardia killer: kills Giardia lamblia | Giardia lamblia trophozoite viability | activity change, % at 7.66 µM, hits read low | 0.15% of 340,000 active | AID 540267; in the data active = activity change below about -80%; inconclusive = between about -30% and that limit;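 also: parasites exposed to compound for two days anaerobically before the ATP read; % is scaled to controls: 0 for no effect and ±100 for the full control effect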
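Killing of trophozoites was scored by loss of ATP luminescence after a 48 hrs anaerobic exposure to compounds at 37 deg C, using 100 cells per well.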
BRCA1 expr up: BRCA1 expression activation; MCF7-BRCA1-FFLuc reporter, luminescence, 48 h; response scale: scaled: vehicle 0%, 10 µM genistein 100%; 1.1% of 380,000 active; Potency, µM (top dose mostly 46.1 µM), without a hit: at the highest dose activation, most hits filed as activators; AID 624202; also: potency is read from the fitted curve at half-maximal effect; nearly all actives have a fitted effect of over 80% in size
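Quantitative HTS in MCF7 cells stably reporting BRCA1 expression via firefly luciferase. Compound treatment lasts 48 h at 37 °C in phenol-red free MEM. Activation is expressed relative to genistein at 10 microM and DMSO.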
mIDH1 inhibitor: inhibitors of human mutant IDH1 R132H; IDH1-R132H enzyme, NADPH consumption, diaphorase/resazurin fluorescence; 0.093% of 390,000 active; Potency, µM (titrated, usually from 76.6 µM), without a hit: at the top dose activity change, negative = inhibition, actives largely listed as inhibitors; also: potency is read from the fitted curve at half-maximal effect; % is scaled to controls: 0 for no effect and ±100 for the full control effect; nearly all actives have a fitted effect of over 65% in size
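IDH1-R132H (0.5 ug/mL dispensed) in pH 7.5 Tris buffer was preincubated 30 min with compound, then given a substrate mix of 0.016 mM NADPH and 2 mM alpha-KG for 80 min at room temperature; remaining NADPH was read by diaphorase/resazurin fluorescence.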
TrxR1 inh: rat TrxR1 inhibition; O89049; recombinant rTrxR1, NADPH fluorescence consumption, selenite substrate; Potency, µM (titrated, usually from 114 µM), without a hit: at the highest dose activity change, negative = inhibition, usual class: inhibitors; 1% of 390,000 active; also: potency is read from the fitted curve at half-maximal effect; % is scaled to controls: 0 for no effect and ±100 for the full control effect; nearly all actives have a fitted effect of over 65% in size
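Rat TrxR1 (90 nM in the dispensed reagent) was pre-reduced with 400 uM NADPH for 5 min at room temperature, then incubated with compound for 15 min. After 400 uM selenite was added, NADPH fluorescence (Ex 340/Em 450 nm) was followed for 8 min.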
An asterisk follows results filed as active; ? = inconclusive; / = no result given; [ ] = another dose, or the depositor's remark. A selection: hits, their analogues and other compounds. The true share with any hit is near 2.2%. Unless noted, calls follow the shape of the dose curve; as a rule, active = well fitted curve in the direction sought with a large enough effect; inconclusive = small, poorly fitted or top-dose-only effect, or another doubt; inactive = no such curve, though single readings can be large; an effect the other way counts as inactive or inconclusive.

SMILES	TrxR1 substrate	IL-2 act	Giardia killer	BRCA1 expr up	mIDH1 inhibitor	TrxR1 inh
O=C(NCc1cccs1)c1cc(-c2cccc(Cl)c2)on1	4.6%	-3.5	10.4	57.3%	2.2%	22.1%
COc1ccc(-c2nnc(SCc3cccc(Cl)c3)o2)cc1	-0.1%	/	/	13.8%	-2.2%	19.7%
O=C(N/N=C/c1ccc([N+](=O)[O-])o1)C1CCCC1	-2.8%	-1.0	-93.5*	-51.3%	-3.5%	?
COc1cccc(NC(=O)CCc2nnc3n(Cc4ccccc4Cl)c(=O)c4ccccc4n23)c1	-2.3%	/	/	/	-17.7%	10.1%
CCCCCCCCOC(=O)c1cc([N+](=O)[O-])c(Sc2ncnc3nc[nH]c23)c([N+](=O)[O-])c1	-7.4%	-0.7	-9.1	-93.9%	2.2%	39.8µM*
Oc1ccc(Cl)cc1C1C=C(c2ccc3c(c2)OCO3)NC(c2ccc(Cl)cc2)N1 (configuration not stated)	2.9%	/	-20.4	-5.1%	/	?
CCN1C(=O)/C(=C/c2cccs2)N(C)C1=S	7.0%[57.1 µM]	-2.1	5.7	-19.2%	-5.0%	10.3%[57.1 µM]
O=Nc1ccc(/C=C/c2ccnc3ccccc23)cc1	8.2%	/	/	/	/	16.3%
Cc1ccc(NC(=S)N/C(=N/S(=O)(=O)c2ccccc2)c2ccccc2)cc1	-9.2%	-2.6	6.9	12.6µM*	0.3%	6.31µM*
CCCn1c(/C=C/c2ccco2)nc2ccccc21	13.7%	0.1	-9.5	-70.0%	5.0%	50.1µM*
Fc1cccc(/C=N/Nc2nccnc2Cl)c1	-1.1%	1.4	-4.4	?	9.5%	6.8%
COc1cccc(NC(=O)Nc2cc(C(=O)O)ccc2C)c1	2.1%[57.1 µM]	0.1	19.5	1.6%	4.8%	17.7%[57.1 µM]
COc1ccc(CCNC(=O)c2cccn2C)cc1	10.1%	-1.5	4.2	2.82µM*	0.0%	31.7%
O=C(CSc1ncccn1)NCc1cccc(Cl)c1	4.2%	-1.0	22.7	11.2µM*	0.6%	18.1%
NCc1nc2cccnc2n1Cc1ccccc1Cl	-4.3%	/	/	11.2%	6.7%	-6.0%
CCOC(=O)Nc1ccc2c(c1)N(C(=O)CCN(CC)CC)c1ccccc1CC2	0.4%	-1.2	28.1	-41.6%	11.7%	10.0%
Cc1ccc(NC(=O)c2ccc(=O)n(CC(=O)Nc3cccc(C)c3)n2)cc1	-1.9%[57.1 µM]	/	/	/	-5.3%	4.8%[57.1 µM]
Cc1ccc(C(=O)c2cn(Cc3ccc(Cl)cc3)c3nc(C)ccc3c2=O)cc1	-1.2%	/	/	/	-9.4%	11.2%
O=[n+]1c2c(n([O-])c3cc(Br)ccc31)CCCC2	-14.2%	1.8	?	-1.7%	7.2%	-20.3%
OCCCCCN=c1cc(-c2ccccc2)oc2ccc(Cl)cc12	-4.6%	-4.3	3.1	-38.1%	-3.4%	4.4%
COc1ccc2c(c1)O/C(=C\c1ccccc1C)C2=O	-12.1%	-3.2	0.3	12.6µM*	-6.8%	-10.9%
CCSc1nncn1/N=C/c1ccc(OC)c(OC)c1	8.5%	4.0	-3.9	22.1%	0.4%	-2.6%[57.1 µM]
Cc1ccc(Nc2c(-c3ccccn3)nc3ccc(Br)cn23)cc1	7.0%	/	/	/	10.2%	20.7%
COc1ccc(C(=O)c2c[nH]c3ccccc23)cc1	-0.6%[57.1 µM]	-0.3	-26.7	3.55µM*	9.6%	16.4%[57.1 µM]
COc1ccc(Nc2nc(-c3cccnc3)cs2)c(OC)c1	-6.5%	0.4	-17.7	11.2µM*	15.5%	18.5%[57.1 µM]
CCOC(=O)Cn1c(=O)oc2cc(S(=O)(=O)N3CCN(c4ccccc4F)CC3)ccc21	-3.6%	/	/	/	9.9%	1.6%
O=C(CCCc1ccncc1)c1ccccc1	-6.3%	0.5	7.8	3.98µM*	3.2%	-3.9%
O=c1c2[nH]c3ccc(F)cc3c2nc2n1CCCS2	2.7%	0.1	2.8	-16.7%	-3.1%	17.9%
CCn1c(SCC(=O)N2c3ccccc3Sc3ccccc32)nnc1-c1ccco1	9.3%	1.0	19.5	-40.3%	3.1%	20µM*
CCCN1C(=O)S/C(=C/c2ccc(N3CCOCC3)o2)C1=O	-13.3%	22.8	11.9	75.2%	-8.9%	28.2µM*

Compound activity deposited in PubChem BioAssay by National Center for Advancing Translational Sciences (NCATS).
